This note sets out measurements from PubChem BioAssay (NCI).

This is part of a sample that, as a whole, favours compounds with a hit. Of some 83,000 tested, about 20% had one in any assay.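 Negative percent growth values reflect cell death: -40 means 40% of the cells present at the start died, and -100 means all died.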 Activity calls are given as the source filed them. Rule for the calls: active = growth percent below 10; inactive = the rest.

The subject of this assay is HL-60(TB) leukemia. The assay is described as follows: NCI-60 one-dose screen, 48 h (100 = growth as untreated, 0 = no growth, -100 = all killed). The settings on record: 10 µM unless noted.
On to `NCCCNc1nc2ccccc2c2c(=O)c3cc(F)cc(Cl)c3sc12`, for which the growth is 75.5% (inactive).

As to `COC1/C=C/OC2(C)Oc3c(C)c(O)c4c(O)c(c(/C=N/N(c5ccccc5)c5ccccc5)c(O)c4c3C2=O)NC(=O)C(C)=C/C=C/C(C)C(O)C(C)C(O)C(C)C(OC(C)=O)C1C` (stereo not given), the growth was 53.1% (inactive).

For `CCC(C)Nc1ccc(N)cc1` (stereo not given), the growth was -9.29% (active).

With `Cc1cc(/C=C/c2ccc3cc(N(C)C)ccc3[n+]2C)c(C)n1-c1ccccc1`, the growth is -26.1% (active).

For the compound `O=C1CN(Cc2ccc(C(=O)NO)cc2)C(=O)[C@@H](Cc2ccccc2)N1`, the growth is 130% (inactive).

With `Cn1cc(C(=O)c2nc(-c3c[nH]c4ccc(F)cc34)no2)c2cc(F)ccc21`, the growth was 70.5% (inactive).

For the compound `CC/C=C\C[C@H](O)C/C=C1/C(=O)C=C[C@@H]1C/C=C\CCCC(=O)O`, the growth is 75.2% (inactive).

Take `COc1cc2cc(Oc3ccc(NC(=O)c4ccc(Cl)c(C(F)(F)F)c4)cc3)c(C)nc2cc1OC`: the growth was 17.4% (inactive).

Take `COc1cccc(-c2nc3sccn3c2-c2ccnc(NCCCNS(=O)(=O)c3cccc(F)c3)c2)c1`: the growth was -26.9% (active).

As for `CCOC(=O)c1ccc(N(C=O)CCC(=O)CCl)cc1`, the growth was -28.6% (active).

Take `Clc1nc(Cl)c2ncn(CC#CCn3cnc4c(Cl)nc(Cl)nc43)c2n1`: the growth was -58.3% (active).

As to `COc1cc(C2C3=C(COC3=O)Nc3cc4c(cc32)OCO4)cc2c1OCO2` (stereo not given), the growth is -8.91% (active).

`N#Cc1c(-c2ccc(F)cc2)nc(N=Nc2c(O)[nH]c3ccccc23)nc1N1CCOCC1`: the growth is 101% (inactive).

Turning to `Cc1cc(Cl)ccc1Nc1nc(C(F)(F)F)ccc1C(=O)N/N=C/c1ccc([N+](=O)[O-])cc1`, the growth was -24.1% (active).

`CN(C)CCOc1cccc(-c2nc3sccn3c2-c2ccnc(S(C)(=O)=O)n2)c1`: the growth was 104% (inactive).

`COc1ccc(C(C(=O)O)c2ccc(OC)cc2)cc1`: the growth was 97.9% (inactive).

In the case of `O=S(=O)(NCCCNc1nccc(-c2cn(-c3ccccc3)nc2-c2ccc(Cl)c(O)c2)n1)c1ccccc1`, the growth was 83.4% (inactive).

Turning to `CCOc1cccc(-c2nc(N)nc(Nc3ccccc3SSc3ccccc3Nc3nc(N)nc(-c4cccc(OCC)c4)n3)n2)c1`, the growth was 8.5% (active).

Take `COc1ccc(C(=O)Nn2c(NCC(=O)N3c4ccccc4Sc4ccccc43)nnc2-c2ccc(O)cc2)cc1`: the growth is 94.3% (inactive).

Consider `C#CC#CC#CC#CC#CC#CC#CC#CC[C@@H]1OC[C@@H](COC(=O)O[C@@H](C(=O)O[C@H]2C[C@@]3(O)[C@@H](OC(=O)c4ccccc4)[C@@H]4[C@]5(OC(C)=O)CO[C@@H]5C[C@H](O)[C@@]4(C)C(=O)[C@H](OC(C)=O)C(=C2C)C3(C)C)[C@@H](NC(=O)c2ccccc2)c2ccccc2)O1`, for which the growth was 2.63% (active).

As to `N#CN1CC[C@H](C(=O)Nc2ncc(-c3ccccc3)s2)C1`, the growth was -23.2% (active).

In the case of `Cc1ccc(NSc2ccccc2[N+](=O)[O-])cc1`, the growth is -6.97% (active).

For the compound `COc1ccc(C2CC(c3ccc(OC)c(OC)c3)=NN2C(=O)c2cc(OC)c(OC)c(OC)c2)c(OC)c1` (stereo not given), the growth is 84% (inactive).

With `NC(CS/C(Cl)=C/Cl)C(=O)O` (stereo not given), the growth was 86.9% (inactive).

As for `COc1ccc2c(c1)[nH]c(=O)c1c3cc(OC)ccc3cn21`, the growth was -8.1% (active).

Turning to `COc1ccc(/C(=C2\O[C@@H]([C@H](O)CO)[C@H]3OC(C)(C)O[C@@H]23)c2cc(OC)c(OC)c(OC)c2)cc1O`, the growth was -2.8% (active).

Turning to `Cc1[nH]c(C2CC(c3ccc(C(F)(F)F)c(F)c3)=NN2C)c(C)c1C(=O)NCC(F)(F)F` (stereo not given), the growth is 97.1% (inactive).

On to `O=[N+]([O-])c1ccc(O)c(-c2nc3ccccc3s2)c1`, for which the growth is 52.8% (inactive).

On to `O=C(Cn1nncc1CN1C(=O)CSC1=O)Nc1ccc(F)cc1`, for which the growth is 100% (inactive).

Regarding `COc1cc(-c2n[nH]nc2-c2ccc3c(c2)OCCO3)cc(OC)c1OC`, the growth was -5.41% (active).

Turning to `Oc1c(C(Nc2ccccc2Br)c2ccccc2)ccc2cccnc12` (stereo not given), the growth is -17.8% (active).

As for `O=C(Nc1nc(-c2ccc(Cl)cc2)cs1)c1cc(O)c(O)c(O)c1`, the growth is 10.4% (inactive).

In the case of `S=c1[nH]ccn1-c1ccccc1Cl`, the growth was 90% (inactive).

For the compound `COc1ccccc1/C=C/C(=O)CCC(=O)O`, the growth was 88.3% (inactive).

Consider `Clc1ccc(C2=NN[C@H](c3cn(-c4ccccc4)nc3-c3ccccc3)C2)cc1`, for which the growth was 100% (inactive).

Regarding `COc1ccc(/C(=C\c2cc(OC)c(OC)c(OC)c2)C(=O)N2CCN(c3ccccc3)CC2)cc1O`, the growth was 106% (inactive).

In the case of `CC1(C)OC(=O)C(=Cc2ccccc2Br)C(=O)O1`, the growth is 98.5% (inactive).

`COC1NC(Cl)=C(C#N)C(C#N)(C#N)C1(C)C` (stereo not given): the growth is 92.9% (inactive).

In the case of `CC(C)OP(=O)(CCC(=O)c1c[nH]c2ccccc12)OC(C)C`, the growth was 92.2% (inactive).

As for `CC[C@H](C)C(=O)O[C@H]1CCC=C2C=C[C@H](C)[C@H](CC[C@@H]3CC=CC(=O)O3)[C@H]21`, the growth was -0.21% (active).
